These results are taken from PubChem BioAssay AID777 (Sanford-Burnham Center for Chemical Genomics, 2007).

About 19,000 (20%) of roughly 96,000 compounds were called active. Not all results are given here. Values without a mark were called inactive.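 The calls were made as follows: active = blocking of liver enzyme CYP2C9 beyond about 50% at 5 µM (limit read from the data); inactive = the rest.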 Residues, ends and D or L forms follow the SMILES beside them. *: point of attachment. Bz = O=C(c1ccccc1)*

Chain of Cytochrome P450 2C9 (Homo sapiens) (P11712 whole entry, looked up): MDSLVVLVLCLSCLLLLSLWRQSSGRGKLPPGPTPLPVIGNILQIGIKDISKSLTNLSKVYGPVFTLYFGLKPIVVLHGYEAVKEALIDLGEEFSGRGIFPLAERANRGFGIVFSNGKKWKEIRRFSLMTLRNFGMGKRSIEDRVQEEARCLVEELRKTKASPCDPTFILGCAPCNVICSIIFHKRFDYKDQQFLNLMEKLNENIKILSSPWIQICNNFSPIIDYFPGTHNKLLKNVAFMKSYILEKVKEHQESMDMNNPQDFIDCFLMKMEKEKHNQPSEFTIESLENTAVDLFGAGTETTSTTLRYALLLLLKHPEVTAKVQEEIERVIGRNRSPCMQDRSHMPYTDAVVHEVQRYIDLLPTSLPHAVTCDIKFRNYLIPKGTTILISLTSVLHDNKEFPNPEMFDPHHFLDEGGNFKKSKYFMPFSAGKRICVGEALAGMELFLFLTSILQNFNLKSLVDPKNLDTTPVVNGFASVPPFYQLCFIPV

This experiment concerns the target Cytochrome P450 2C9 (Homo sapiens) (UniProt P11712). Description: blockers of cytochrome P450 2C9 activity – biochemical, luminescence, ADME assay, primary screen (AID 777). As to conditions: CYP2C9 Supersomes, luciferin-H conversion, at 5 µM, stronger effect = higher value.
For the compound `N#CC(=C1SC=CS1)c1nc(-c2ccccc2)cs1`, the inhibition (in general, the relative decrease from the control value, in per cent) was 52.9% (active). The figure for `CCOCCCNC(=O)c1c[nH]c2cc(C)ccc2c1=O` is -8.1%. As for `CCCc1[nH]nc2c1C(c1ccc(OC(=O)c3ccco3)cc1)C(C#N)=C(N)O2` (centres undefined), the inhibition was 52% (active). The figure for `CN(C(=O)CC(NC(=O)c1ccccc1)(c1ccccc1)c1ccccc1)c1ccccc1` is 21.9%; for `CCOC(=O)C1CCN(C(=O)COc2cc(C)c(Br)c(C)c2)CC1` it is 15.8%.

Regarding `COc1nc(NCc2ccc(Cl)cc2)nc(OC)n1`, the inhibition is 9.7%. On to `Clc1cccc(-c2nc3nc4ccccc4nc3n2Cc2ccco2)c1`, for which the inhibition was 52.8% (active). As to `CC(=O)N(CC1CCCO1)C1(C(=O)NC2CCCC2)CCCCC1` (centres undefined), the inhibition was -7.3%. With `COc1ccccc1OCCNc1cc(N2CCOCC2)ccc1[N+](=O)[O-]`, the inhibition was 55.8% (active). The value for `CN(c1ccc(C(=O)NCCC2=CCCCC2)cc1)S(C)(=O)=O` was -11.3%; that for `COc1ccc(Cc2nnnn2CC(=O)O)cc1` was -11.9%; that for `O=C(NCc1cn2ccsc2n1)Nc1ccc(Cl)cc1` was 13.6%. For the compound `O=C(NCc1ccccn1)c1cc(-c2ccccc2Cl)on1`, the inhibition is -163%. `CC(C)(C)C(=O)CCN1C(=O)C2(OCCO2)c2ccccc21`: the inhibition is 7.8%.

As to `O=c1c2ccccc2c(-c2ccc(Br)cc2)nn1Cc1ccccc1`, the inhibition is 21.5%.

Consider `CCSC1(SCC)N=C(N)C2(C#N)C(c3ccccc3)NC(C)=CC12C#N` (centres undefined), for which the inhibition is 6.1%. The figure for `O=C(CCCn1c(SCC(=O)c2ccccc2)nc2ccccc2c1=O)NCC1CCCO1` (centres undefined) is 91.9% (active); for `O=C(CNC(=O)c1ccccc1)NCC(=O)OCc1ccc(Cl)cc1` it is 4.4%; for `Oc1c(C=Nc2cccc3nsnc23)ccc2ccccc12` it is -15.3%.

Turning to `Cc1ccccc1NC(=O)c1ccccc1`, the inhibition was 0.6%. Turning to `O=C(O)c1ccc(COc2c(F)c(F)cc(F)c2F)o1`, the inhibition was -9.4%. The value for `Cc1cc(C(=O)OCC(=O)Nc2ccc(F)c(F)c2)c(C)o1` was 61.2% (active). Take `COc1ccc2occ(C(=O)c3ccc(N=C(C)N(C)C)cc3)c2c1`: the inhibition is -17.7%. Consider `O=C(CCCCn1c(=O)[nH]c2ccccc2c1=O)NCc1ccc2c(c1)OCO2`, for which the inhibition is 69% (active).

As for `Cc1onc(-c2ccccc2Cl)c1C(=O)OCC(=O)c1ccccc1`, the inhibition was 65.8% (active). The figure for `CCOCCN(C=O)c1cccc(OC)c1` is -20.4%. Take `Cc1ccc(/C=N/NC(=O)C(NC(=O)c2ccccc2)c2n[nH]c(=O)c3ccccc23)cc1` (centres undefined): the inhibition was 56.5% (active).

Take `COc1ccc(C(=O)Nc2ccc(S(=O)(=O)NC(C)C)cc2)cc1`: the inhibition is 34.1%.

On to `CC1=NN(c2cccc(Cl)c2)C(=O)C12CC(C)=C(C)CS2` (centres undefined), for which the inhibition was 74.8% (active). With `CCN(CC)c1ccc(NC(=O)c2ccc(Cl)nc2)cc1`, the inhibition was -69.8%. In the case of `CC(=O)c1cccc(NC(=O)N2CCCC2C(=O)NCCc2ccccc2)c1` (centres undefined), the inhibition was -8.8%. Regarding `Cc1nn(CC(=O)Nc2ccc3c(c2)nc(CN2CCCCC2)n3C)c(=O)c2ccccc12`, the inhibition is 16.1%. As for `CCN(CC)CCN1C(=O)C(=O)/C(=C(/O)c2ccc(OC)c(OC)c2)C1c1ccccn1` (centres undefined), the inhibition was -10.7%. As to `CC1=CC(C)(C)NC(=S)N1c1ccccc1`, the inhibition is 13.8%. As to `CC1=C(C(N)=O)C(c2sccc2C)n2nnnc2N1` (centres undefined), the inhibition is -4.8%. For `O=C(C(Cc1ccccc1)n1cccc1)N1CCN(C2CCCCC2)CC1` (centres undefined), the inhibition is 94% (active). For the compound `O=C(NC(Cc1ccccc1)C(=O)N1CCCC1C(=O)O)c1ccccc1` (stereo not drawn) (Bz-Phe-Pro-OH; configuration not given here), the inhibition is -5.7%. As to `O=C1C(C=NCC2CCCO2)=C(O)c2ccccc21` (centres undefined), the inhibition was 3.5%.

As for `CCOC(=O)N1CCN(C(=O)CSc2nnc(-c3c[nH]c4ccccc34)n2CCOC)CC1`, the inhibition is 14.7%. For the compound `COc1ccc(NC(=O)Cn2nnc(C(=O)NCCc3ccc(OC)c(OC)c3)c2N)cc1`, the inhibition was 35.6%. Turning to `CCC(C(=O)Nc1ncccn1)(C(F)(F)F)C(F)(F)F`, the inhibition was -8.6%. The figure for `Cc1ccc(S(=O)(=O)N2CC(=O)Nc3ccccc32)cc1C` is -50.4%. The value for `c1ccc(CSc2nnc(-c3ccco3)c(-c3ccco3)n2)cc1` was 72.9% (active); that for `COCC(C)n1c(SCc2ccc(C(=O)OC)o2)nc2ccccc2c1=O` (centres undefined) was 52.9% (active). The figure for `O=C(/C=C/c1ccccc1)c1ccoc1` is 15.1%; for `CSc1sc(C)cc1C1C(C#N)=C(N)N(c2cccnc2)C2=C1C(=O)CCC2` (centres undefined) it is 23%; for `O=C(CN1CCN(S(=O)(=O)c2ccc3ccccc3c2)CC1)NC(=O)NC1CCCCC1` it is -18.3%. As to `CCCOc1ccc(CN(CCO)CCO)cc1C(=O)OC`, the inhibition was 10.6%. Regarding `O=C(COc1ccc2oc3c(c2c1)CCCC3)Nc1ccccn1`, the inhibition is 2.1%. The figure for `CCN(CC)CCNC(=O)CCCCCn1c(=O)[nH]c2cc(C(=O)OC)ccc2c1=O` is 2.6%.

With `CCCn1c(C)cc(C(=O)COC(=O)c2c(C)nn(-c3ccccc3)c2C)c1C`, the inhibition was -31.1%. On to `COc1ccc(S(=O)(=O)N2CCCC(C(=O)N3CCN(C)CC3)C2)cc1C` (centres undefined), for which the inhibition was -24%.

On to `CC(=O)c1c(N2CCOCC2)nc(=S)n(-c2cc(C)ccc2C)c1C`, for which the inhibition was -8.6%. The figure for `CCOC(=O)C1(Cc2ccc(O)cc2)NC(c2ccccc2F)C2C(=O)N(C)C(=O)C21` (centres undefined) is -15.1%; for `COc1ccccc1C(=O)N1CCN=C1SCc1cccnc1` it is 58.4% (active). Consider `CCCc1nc(SCC(=O)Nc2ccccc2OC)c2c(=O)n(C)c(=O)n(C)c2n1`, for which the inhibition was 70.3% (active). The figure for `O=S(=O)(/N=C(/Nc1ccccn1)c1ccccc1)c1ccc(Cl)cc1` is 29%; for `Cc1cc(C(=O)NCCCc2ccccc2)no1` it is 2.4%; for `O=C(NCCN1CCN(Cc2ccccc2)CC1)c1cc2c(=O)[nH]c3ccccc3c2s1` it is 31%. The value for `CCOC(=O)Cc1csc(NC(=O)C(C)(C)C)n1` was 30.2%; that for `Cc1ccc(-c2noc(CCC(=O)Nc3ccccc3N3CCN(C)CC3)n2)cc1` was 48.1%; that for `O=C(OC(C(=O)NC1CCCC1)c1ccc(F)cc1)c1ccno1` (centres undefined) was 13.9%.

For `N=c1oc2ccccc2cc1C(=O)N/N=C/c1ccccc1`, the inhibition is 27.9%. On to `Cc1cccc(COc2ccccc2/C=N/Nc2ccc([N+](=O)[O-])cc2)c1`, for which the inhibition is 43.5%. For `CC(=O)c1cc(-c2ccccc2)[nH]c1N1CCCC1`, the inhibition is 12.9%. For the compound `CCN(CC)C(=O)N1CCN(C(=O)c2ccc(C)cn2)CC1`, the inhibition is -1%. The figure for `COCCOC(=O)c1sc(=S)n(CCOC)c1N` is 1%. The value for `Cc1c(Nc2nc3ccccc3nc2NS(=O)(=O)c2cccs2)c(=O)n(-c2ccccc2)n1C` was 47.6%; that for `Cc1nc(Nc2ccc3c(c2)OCCO3)c2nnn(Cc3ccccc3Cl)c2n1` was 93.2% (active).
